# Results: PubChem BioAssay (NCI)
# Compounds without any hit were thinned out: in the full panel of roughly 83,000, 20% have a hit.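 Results are percent growth after 48 hours of single-concentration exposure. 100 means growth as in untreated cells, lower positive values show inhibition; negative values down to -100 show cell death.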 A number with no mark means an inactive call. Calls of active or inactive are those of the source. Rule for the calls: active = growth percent below 10; inactive = the rest.
# System: SK-MEL-2 melanoma
# Assay: NCI-60 one-dose screen, 48 h (100 = growth as untreated, 0 = no growth, -100 = all killed)
# Settings: 10 µM unless noted
row,SMILES,growth
1,CCCCNC(=O)NS(=O)(=O)c1ccc(N2N=C(c3ccc(C)cc3C)CC2c2ccc(N(C)C)cc2)cc1 (configuration not stated),78%
2,O=C(Nc1ccc(N2CCCCC2)c(Cl)c1)c1ccc(Br)o1,91.9%
3,Nc1ccc(CCCCc2ccccc2)c(Cl)c1,91.2%
4,COc1ccc(C(=O)/C=C/c2cc3c(c(OC)c2)OCC(=O)N3)cc1,110%
5,CO[C@H]1/C=C/O[C@@]2(C)Oc3c(C)c(O)c4c(c3C2=O)C(=O)C(/C=N/N(c2ccccc2)c2ccccc2)=C(NC(=O)/C(C)=C\C=C\[C@H](C)[C@H](O)[C@@H](C)[C@@H](O)[C@@H](C)[C@H](OC(C)=O)[C@@H]1C)C4=O,-60.8% (active)
6,COc1cc(NC(=O)c2cccc(-c3cc(=O)c4c(O)c(OC)c(OC)cc4o3)c2)cc(OC)c1OC,69.6%
7,NC(N)=N/N=C/CO,107%
8,CCOC(=O)c1sc2ccc(NCc3nc[nH]c3C)cc2c1NC(=O)c1cc(OC)c(OC)c(OC)c1,84.1%
9,CCCCCCCSc1ccc(C(=O)O)cc1,103%
10,COc1cc2oc(-c3cccc(C(=O)Nc4ccc(C)cc4)c3)cc(=O)c2c(OC)c1OC,42.3%
11,Fc1ccc(Nc2nc3nonc3nc2Nc2ccc(F)cc2)cc1,-26.2% (active)
12,Clc1ccc2[nH]c3c(NCCCN4CCOCC4)ncnc3c2c1,94.5%
13,Cc1nc(C)c(-c2nn3c(-c4cccc(F)c4)nnc3s2)s1,102%
14,CCOc1cccnc1/C=N/NC(N)=S,52.2%
15,COc1cc2oc(-c3cccc(C(=O)Nc4ccc(C#N)cc4)c3)cc(=O)c2c(O)c1OC,74.4%
16,Nc1c(C(=O)Nc2ccccc2)sc2nc3c(cc12)CCCCCC3,9.7% (active)
17,O=C(Nc1cccc2[nH]c(C(F)(F)F)nc12)c1cc(Cl)ccc1Cl,-4.53% (active)
18,NC(=S)N/N=C/C(=O)O,85.3%
19,C(=C\c1nc2ccccc2[nH]1)/c1nc2ccccc2[nH]1,107%
20,CCC(=O)OC1=C(C)SC2=NC(c3ccc(Cl)c(Cl)c3)=CC(c3cc(OC)c(OC)c(OC)c3)N21 (configuration not stated),107%
21,C=C(Cl)COC(=O)C(C)(C)O,92.9%

# System: EKVX NSCLC
# Assay: as above
# Settings: 10 µM unless noted
row,SMILES,growth
1,O=C1Nc2ccccc2SC1c1ccccc1Cl (configuration not stated),95.2%
2,C[C@@H]1CC[C@@H]2[C@@H]1[C@H](OC(=O)c1ccc3ccccc3c1)[C@]1(C3CCCCC3)C[C@@H](OC(=O)CO)[C@@]2(C)O1,62%
3,C[C@@H]1C(=O)N(C[C@H](Cc2ccccc2)N(Cc2ccccc2)Cc2ccccc2)[C@]1(Cc1ccccc1)C(=O)OC(C)(C)C,53.2%
4,Cc1ccc(-n2nnc(C3=NCCc4c3[nH]c3ccc(Cl)cc43)c2C)cc1,70.8%
5,COc1ccc(OC)c(/C=C2\COc3ccc(O)c(O)c3C2=O)c1,57.9%
6,CCOc1ccc2nc(-c3cccc(OCC(=O)NC(C)C)c3)nc(Nc3ccc(-c4cn[nH]c4)cc3)c2c1,9.24% (active)
7,CN(C)c1ccc(C#Cc2c(F)cccc2Cl)cc1,63.5%
8,CC1(C)N=C(N)N=C(N)N1c1ccc(Cl)c(Cl)c1,52.5%
9,O=C1NCC(=O)N(Cc2ccco2)[C@H]1Cc1ccccc1,89.2%
10,O=C(Nc1ccccn1)[C@H](O)[C@@H](O)C(=O)N1CCOCC1,109%
11,CCOC(=O)Cc1csc2nc(-c3ccccc3)nn12,105%
12,CN(C)c1ccc(/C=C/c2c(F)cccc2F)cc1,76.2%
13,CCOc1cc(C2C(Cl)C(=O)N2n2cnnc2)ccc1O (configuration not stated),109%
14,Nc1ccn(C2OC(F)(CO)C(O)C2F)c(=O)n1 (configuration not stated),81.4%
15,CC(=O)C(C(C)=O)c1nc2sc3cc(Cl)ccc3n2c(=N)c1C#N,70.7%
16,O=C(CC1Sc2ccccc2NC1=O)NNc1ccc(F)cc1 (configuration not stated),75.9%
17,CN(C)c1ccc2cc(-c3ccc(Cl)c(Cl)c3)c(N)nc2c1,26.3%
18,COc1cc(/C=C2\C=C(c3ccccc3)N(CCc3ccccc3)C2=O)cc(OC)c1OC,69.2%

# System: SN12C renal
# Assay: as above
# Settings: 10 µM unless noted
row,SMILES,growth
1,CCCCNC(=O)NS(=O)(=O)c1ccc(N2N=C(c3ccc(C)cc3C)CC2c2ccc(N(C)C)cc2)cc1 (configuration not stated),59.4%
2,O=C1Nc2ccccc2SC1c1ccccc1Cl (configuration not stated),108%
3,O=C(Nc1ccc(N2CCCCC2)c(Cl)c1)c1ccc(Br)o1,80.6%
4,Nc1ccc(CCCCc2ccccc2)c(Cl)c1,87.4%
5,C[C@@H]1CC[C@@H]2[C@@H]1[C@H](OC(=O)c1ccc3ccccc3c1)[C@]1(C3CCCCC3)C[C@@H](OC(=O)CO)[C@@]2(C)O1,24%
6,COc1ccc(C(=O)/C=C/c2cc3c(c(OC)c2)OCC(=O)N3)cc1,48.7%
7,CO[C@H]1/C=C/O[C@@]2(C)Oc3c(C)c(O)c4c(c3C2=O)C(=O)C(/C=N/N(c2ccccc2)c2ccccc2)=C(NC(=O)/C(C)=C\C=C\[C@H](C)[C@H](O)[C@@H](C)[C@@H](O)[C@@H](C)[C@H](OC(C)=O)[C@@H]1C)C4=O,-49.2% (active)
8,COc1cc(NC(=O)c2cccc(-c3cc(=O)c4c(O)c(OC)c(OC)cc4o3)c2)cc(OC)c1OC,63%
9,NC(N)=N/N=C/CO,109%
10,CCOC(=O)c1sc2ccc(NCc3nc[nH]c3C)cc2c1NC(=O)c1cc(OC)c(OC)c(OC)c1,87.5%
11,CCCCCCCSc1ccc(C(=O)O)cc1,93.2%
12,COc1cc2oc(-c3cccc(C(=O)Nc4ccc(C)cc4)c3)cc(=O)c2c(OC)c1OC,31.6%
13,Fc1ccc(Nc2nc3nonc3nc2Nc2ccc(F)cc2)cc1,12%
14,C[C@@H]1C(=O)N(C[C@H](Cc2ccccc2)N(Cc2ccccc2)Cc2ccccc2)[C@]1(Cc1ccccc1)C(=O)OC(C)(C)C,56.8%
15,Cc1ccc(-n2nnc(C3=NCCc4c3[nH]c3ccc(Cl)cc43)c2C)cc1,81.6%
16,COc1ccc(OC)c(/C=C2\COc3ccc(O)c(O)c3C2=O)c1,-4.71% (active)
17,CCOc1ccc2nc(-c3cccc(OCC(=O)NC(C)C)c3)nc(Nc3ccc(-c4cn[nH]c4)cc3)c2c1,18.6%
18,CN(C)c1ccc(C#Cc2c(F)cccc2Cl)cc1,82.2%
19,Clc1ccc2[nH]c3c(NCCCN4CCOCC4)ncnc3c2c1,82.5%

row,SMILES,growth
1,Cc1nc(C)c(-c2nn3c(-c4cccc(F)c4)nnc3s2)s1,97.6%
2,CC1(C)N=C(N)N=C(N)N1c1ccc(Cl)c(Cl)c1,27.1%
3,CCOc1cccnc1/C=N/NC(N)=S,53.5%
4,COc1cc2oc(-c3cccc(C(=O)Nc4ccc(C#N)cc4)c3)cc(=O)c2c(O)c1OC,64.9%
5,O=C1NCC(=O)N(Cc2ccco2)[C@H]1Cc1ccccc1,98.1%
6,O=C(Nc1ccccn1)[C@H](O)[C@@H](O)C(=O)N1CCOCC1,97.3%
7,CCOC(=O)Cc1csc2nc(-c3ccccc3)nn12,106%
8,CN(C)c1ccc(/C=C/c2c(F)cccc2F)cc1,98.2%
9,CCOc1cc(C2C(Cl)C(=O)N2n2cnnc2)ccc1O (configuration not stated),98.6%
10,Nc1ccn(C2OC(F)(CO)C(O)C2F)c(=O)n1 (configuration not stated),36.4%
11,CC(=O)C(C(C)=O)c1nc2sc3cc(Cl)ccc3n2c(=N)c1C#N,90%
12,O=C(CC1Sc2ccccc2NC1=O)NNc1ccc(F)cc1 (configuration not stated),89.5%
13,CN(C)c1ccc2cc(-c3ccc(Cl)c(Cl)c3)c(N)nc2c1,40.9%
14,O=C(Nc1cccc2[nH]c(C(F)(F)F)nc12)c1cc(Cl)ccc1Cl,28.7%
15,NC(=S)N/N=C/C(=O)O,90.4%
16,COc1cc(/C=C2\C=C(c3ccccc3)N(CCc3ccccc3)C2=O)cc(OC)c1OC,82%
17,C(=C\c1nc2ccccc2[nH]1)/c1nc2ccccc2[nH]1,100%
18,CCC(=O)OC1=C(C)SC2=NC(c3ccc(Cl)c(Cl)c3)=CC(c3cc(OC)c(OC)c(OC)c3)N21 (configuration not stated),95.3%
19,C=C(Cl)COC(=O)C(C)(C)O,107%
